Only some compounds are listed: those with a hit (about 5.8% of all), similar ones and a draw of the others.
SW480 rereplic: DNA re-replication induction in SW480 cells | Potency, µM (titrated, usually from 46.1 µM), for the others: at the highest dose re-replication activation, hits mostly activators | AID 624297 | actives 1.8% (n = 340,000) | SW480 DNA re-replication, Hoechst DNA content imaging, 48 h; further: % of control where 0% means no effect; nearly all actives have a fitted effect of over 55% in size
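SW480 cells exposed to compounds for 48 hr at 37 C, 5% CO2, then Hoechst-stained 40 min. Nuclear DNA content imaged by fluorescence scanning (405 nm excitation, 500-530 nm emission); re-replication scored as increased high-intensity nuclei.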
KB-V1 cytotox: KB-V1 MDR subline cytotoxicity. Potency, µM (series often up to 46.1 µM), hits mostly cytotoxic. KB-V1 MDR cells viability, CellTiter-Glo, 72 h. actives 3.4% (n = 400,000); further: on the % scale 0 is the no-effect control and ±100 the full control effect; nearly all actives have a fitted effect of over 60% in size
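Drug-selected KB-V1 cells, grown in DMEM lacking phenol red with 10% FBS, receive compound titrations; after three days at 37 degrees C, surviving cell ATP is quantified by CellTiter-Glo luminescence and responses normalized and curve-fitted.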
PINK1 expr mod: changes PINK1 expression; Potency, µM (highest dose often 76.6 µM), inactives show at the highest dose activation (PINK1 increase), actives largely listed as activators; actives 0.2% (n = 410,000); PINK1 immunofluorescence, high-content cytometry, 24 h; AID 624263; active means well fitted activation curve with a large enough effect; inconclusive means small, poorly fitted or top-dose-only effect; cell line not stated here; further: % of control where 0% means no effect; nearly all actives have a fitted effect of over 65% in size
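Decision-based qHTS: stable cells, 24 h exposure to five compound concentrations, CCCP as control. Fixed cells stained for PINK1 plus nuclear, mitochondrial and cell markers, cytometer read.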
KB-3-1 tox: kills parental KB-3-1 adenocarcinoma cells. KB-3-1 viability, CellTiter-Glo ATP luminescence, 72 h. Potency, µM (highest dose often 46.1 µM), actives largely listed as cytotoxic. actives 1.4% (n = 400,000); further: on the % scale 0 is the no-effect control and ±100 the full control effect; nearly all actives have a fitted effect of over 60% in size
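Luminescent ATP read-out (CellTiter-Glo) measures survival of drug-naive KB-3-1 cells after 72 h compound exposure at 37 °C. Titration series was screened from lowest to highest concentration, with DMSO vehicle plates as background controls.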
MCF10A rereplic: DNA re-replication induction in MCF 10a cells | MCF 10A DNA re-replication, Hoechst nuclear intensity, 48 h | Potency, µM (top dose mostly 46.1 µM), without a hit: at the highest dose activity, positive = re-replication, most hits filed as activators | actives 2.9% (n = 350,000); further: % of control where 0% means no effect; nearly all actives have a fitted effect of over 50% in size
ALOX12 inh: ALOX12 (human) lipoxygenase inhibition. actives 1.1% (n = 580,000). Potency, µM (series often up to 108 µM), inactives show at the highest dose activity change, negative = inhibition, usual class: inhibitors. AID 1671190. purified 12hLO, xylenol orange hydroperoxide absorbance. P18054; further: on the % scale 0 is the no-effect control and ±100 the full control effect
Target sequence (P18054 whole entry, looked up): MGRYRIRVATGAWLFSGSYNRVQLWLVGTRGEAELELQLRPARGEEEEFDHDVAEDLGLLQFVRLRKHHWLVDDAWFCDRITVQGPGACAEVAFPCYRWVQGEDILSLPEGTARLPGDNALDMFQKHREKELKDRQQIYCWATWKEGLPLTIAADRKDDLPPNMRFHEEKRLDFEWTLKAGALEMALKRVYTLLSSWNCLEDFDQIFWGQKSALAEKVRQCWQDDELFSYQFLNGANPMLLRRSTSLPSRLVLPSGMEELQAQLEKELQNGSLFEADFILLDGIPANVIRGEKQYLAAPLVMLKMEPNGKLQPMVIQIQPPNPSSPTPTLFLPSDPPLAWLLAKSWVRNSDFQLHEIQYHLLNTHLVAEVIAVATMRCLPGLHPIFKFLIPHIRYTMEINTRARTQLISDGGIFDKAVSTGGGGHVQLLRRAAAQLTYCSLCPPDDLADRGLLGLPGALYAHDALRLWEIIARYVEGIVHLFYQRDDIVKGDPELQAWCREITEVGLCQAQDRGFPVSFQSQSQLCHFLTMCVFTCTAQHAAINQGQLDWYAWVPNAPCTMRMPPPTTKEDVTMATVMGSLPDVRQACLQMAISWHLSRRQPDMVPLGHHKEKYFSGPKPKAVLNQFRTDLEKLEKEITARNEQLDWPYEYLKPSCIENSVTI
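Purified human 12hLO (150 nM final) in 25 mM Hepes, 0.01% Triton X-100, pH 7.0 was preincubated 15 min at room temperature with compound. Then 40 uM arachidonic acid was added, 30 min. Hydroperoxide was read by Fe-XO absorbance ratio 573/405 nm.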
* marks the source's active call; other numbers are inactive results; i = inactive; ? = inconclusive; · = no result shown; [ ] = another dose, or the depositor's remark. Unless noted, the call rests on the fitted dose curve; in most records, active means well fitted curve in the direction sought with a large enough effect; inconclusive means small, poorly fitted or top-dose-only effect, or another doubt; inactive means no such curve, though single readings can be large; an effect the other way counts as inactive or inconclusive. Potency means the concentration at half of the fitted maximal effect.

SMILES	SW480 rereplic	KB-V1 cytotox	PINK1 expr mod	KB-3-1 tox	MCF10A rereplic	ALOX12 inh
CC1OC(O[C@@H]2C(O)CC(O[C@@H]3C(O)C[C@@H](OC4CC[C@]5(C)[C@H](CC[C@H]6[C@@H]5CC[C@]5(C)C(C7=CC(=O)OC7)C(O)C[C@@]65O)C4)OC3C)OC2C)CC(O)C1O (some centres not stated)	·	·	-2%	·	·	·
CCCS(=O)(=O)NC[C@H]1C[C@@H]2CCN1C[C@@H]2c1cc(-c2ccc(F)cc2)nn1C	·	·	·	·	·	15%[176 µM]
Nc1nc(F)nc2c1ncn2[C@@H]1O[C@H](CO)[C@@H](O)[C@@H]1O	11%	0.65µM*	0%	0.65µM*	-4%	5%
CC(=O)O[C@@]12CO[C@H]1C[C@H](O)[C@@]1(C)C(=O)[C@H](O)C3=C(C)[C@@H](O)C[C@@](O)([C@@H](OC(=O)c4ccccc4)[C@@H]21)C3(C)C	·	·	·	·	·	-5%[57.4 µM]
CC(C)NC(=O)C(C)Cl (configuration not stated)	·	·	·	·	·	-29%
CCOC(=O)[C@]12Cc3cc(C)ccc3[C@H]1N(C)C(=O)c1ccccc12	·	i	1%	i	·	?
CC(C)(O)/C=C/C(=O)[C@](C)(O)C1[C@H](O)C[C@@]2(C)C3CC=C4C(C[C@H](O)[C@@H](O)C4(C)C)[C@]3(C)C(=O)C[C@]12C (some centres not stated)	?	i	?	?	1.3µM*	·
COc1ccc2[nH]cc(CCN(C)C)c2c1	-32%	i	1%	i	1%	-18%
CC(C)[C@H]1C(=O)N[C@H](CO)Cc2c[nH]c3cccc(c23)N1C	·	·	·	·	·	40µM*
O=c1[nH]c(=S)[nH]c(O)c1N=Nc1cc(S(=O)(=O)Nc2ccc(Cl)cc2)ccc1Cl	0%	i	4%	i	-1%	?
COc1ccc(C2=NCC(=O)N(CC(=O)Nc3ccc(F)cc3)c3sc4c(c32)CCCC4)cc1	·	·	·	·	·	-4%
C[C@]12CC[C@H]3[C@@H](CC[C@]4(O)C[C@@H](O)CC[C@]34C=O)[C@@]1(O)CC[C@@H]2C1=CC(=O)OC1	2.6µM*	0.92µM*	0%	0.52µM*	?	6%
c1ccc(Nc2ccc3ccccc3c2)cc1	-5%	i	5%	i	5%	28%
COc1ccc(-c2nc3ccc(C(=O)N4CCC5(CC4)OCCO5)cc3nc2-c2ccc(OC)cc2)cc1	23µM*	i	-2%	i	?	-30%
Cc1ccc(NC(=O)c2ccc(C)c(S(=O)(=O)N3CCCCC3)c2)nc1	0%	i	4%	i	14%	-24%
C[C@]12CC[C@@H]3c4ccc(OC(=O)N(CCCl)CCCl)cc4CC[C@H]3[C@@H]1CC[C@@H]2OP(=O)(O)O	·	·	·	·	·	22µM*
O=C(c1ccc(C(F)(F)F)cc1)N1CCN(Cc2ccccc2)CC1	·	·	·	·	·	12%
CC(=O)OC1C(=O)[C@]2(C)C(O)CC3OC[C@]3(OC(C)=O)C2[C@@H](OC(=O)c2ccccc2)[C@]2(O)CC(O)C(C)=C1C2(C)C (some centres not stated)	·	·	7%	·	·	·
CCn1c(O)c(/C=N/NC(=O)c2ccccc2)c(=O)n(CC)c1=S	18µM*	i	-1%	?	?	4%
OCC1CN(C2CCC2)CC12CCN(Cc1ccncc1)CC2 (configuration not stated)	·	·	·	·	·	111%
O=C1NC(=O)N(Cc2ccccc2)C(=O)/C1=C\c1ccco1	12%	i	6%	i	16%	?
O=C1NC(=O)N(c2ccccc2)C(=O)/C1=C\c1ccc([N+](=O)[O-])s1	21µM*	i	3%	i	?	0%
COCCN1CCC(N2CCN(C(=O)Cc3c(F)cccc3Cl)CC2)C1=O (configuration not stated)	·	·	·	·	·	81%
CC1CC2(C)C(CCC3C2CCC2(C)C(OP(=O)(N4CC4)N4CC4)CCC32)CC1=O (configuration not stated)	-3%	i	-3%	i	13µM*	-21%
Cc1c(NS(=O)(=O)c2ccccc2)ccc([N+](=O)[O-])c1Cl	3%	?	16µM*	?	21µM*	-12%
SMILES	SW480 rereplic	KB-V1 cytotox	PINK1 expr mod	KB-3-1 tox	MCF10A rereplic	ALOX12 inh
CCCCCn1c(=O)c(C(=O)Nc2ccccc2)c(O)c2ccccc21	1%	i	1%	i	12%	-2%
COc1cc(OC)c(/C=C2\C(=O)Nc3ccccc32)c(OC)c1	12µM*	8.2µM*	3%	4.1µM*	5.2µM*	-6%
COc1ccc(C[C@H]2NC[C@H](O)[C@H]2OC(C)=O)cc1	3%[1.84 µM]	0.41µM*	-1%	0.33µM*	?	2%
COc1ccccc1-n1c(O)c(C=Nc2c(C)n(C)n(-c3ccccc3)c2=O)c(=O)[nH]c1=O	23µM*	i	7%[38.3 µM]	i	?	10%
CSc1ccc(C2SCC(=O)Nc3n[nH]c(C)c32)cc1 (configuration not stated)	·	·	·	·	·	-12%
Cn1cc(Br)c(C(=O)Nc2ccc3c(C(F)(F)F)cc(=O)oc3c2)n1	?	i	1%	i	1%	?
O=C(Nc1nccs1)c1c(O)c2c(n(Cc3ccco3)c1=O)CCCC2	-14%	12µM*	0%	?	10%	41%
COc1cc2c(cc1OC)[C@@H]1C(=O)c3ccc4c(c3OC1CO2)CC(C(C)C)O4 (some centres not stated)	·	·	8%	·	·	·
C[C@]12CC[C@H]3[C@@H](CCC4=CC(=O)CC[C@@]43C)[C@@H]1CC[C@@H]2C(=O)CO	?	8.2µM*	0%	?	?	-4%
CCOC(=O)COc1ccc(/C=C2\C(=O)NC(=S)N(c3ccc(OC)cc3)C2=O)cc1OC	-16%	i	1%	i	-3%	0%
c1cncc(C2=NOC3(CCCN(CC4CCCCC4)C3)C2)c1 (configuration not stated)	·	·	·	·	·	3%[6.33 µM]
O=C(c1ccc(N2CCCCCC2)c([N+](=O)[O-])c1)N1CCC2(CC1)OCCO2	17%	?	-2%	i	23µM*	-1%
COC1CC(C)C(OC)c2cc(O)cc(c2O)NC(=O)C(C)=CC=CC(C)C(OC(N)=O)C(C)=CC(C)C1OC (configuration not stated)	2.6µM*	i	-2%	i	5.8µM*	-26%
CCCc1nnc(NC(=O)CCC(=O)N2CCN(CCOC(c3ccccc3)c3ccccc3)CC2)s1	-1%	i	3%	i	7%	-23%
COc1ccc(-c2cc([C@H]3CN4CC[C@H]3C[C@@H]4CN)n(C)n2)cc1OC	·	·	·	·	·	101%[176 µM]
CCOCCCNC(=O)CCl	·	·	·	·	·	-3%
CCOC(=O)[C@]12Cc3cc(OC)ccc3[C@H]1N(Cc1ccccc1)C(=O)c1cc(OC)ccc12	·	i	-1%	?	·	6%
CCC(CO)Nc1ccc([N+](=O)[O-])c2cccnc12 (configuration not stated)	-11%	18µM*	-3%	?	1%	-14%
NS(=O)(=O)c1ccc(N=Nc2c(O)[nH]c(=S)[nH]c2=O)cc1	-14%	i	0%	i	-1%	40µM*
CCCCN1C(=O)/C(=C/C=C/c2ccco2)C(=O)NC1=S	-6%	i	1%	i	-8%	6.3µM*
O=C(O)C1=NOC2CN(Cc3cncs3)CC12 (configuration not stated)	·	·	·	·	·	13µM*
